tim23-1 inh = tim23-1 yeast growth inhibition | S. cerevisiae tim23-1 growth, BacTiter-Glo luminescence, 24 h | inhibition, % at 20 µM | 330,000 compounds, 1.3% hits;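 active = growth inhibition of the mutant yeast at or above 50%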;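 also: temperature-sensitive mutant grown at 25 °C; plate controls were DMSO-treated mutant yeast for no effect and medium wells lacking yeast for full effect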
tim10-1 inh = growth inhibitors of tim10-1 mutant yeast | S. cerevisiae tim10-1 ts strain growth, BacTiter-Glo, 24 h | inhibition, % at 20 µM | 330,000 compounds, 2.2% hits | AID 463190;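 active = inhibition of at least 40%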;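 also: mutant grown at 25 °C; 0% = DMSO wells with yeast and 100% = wells holding no yeast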
TIM10 inh = TIM10 yeast growth inhibition | S. cerevisiae TIM10 strain growth, BacTiter-Glo luminescence, 24 h | inhibition, % at 10 µM | AID 463195 | 330,000 compounds, 1.4% hits;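 active = inhibition of 40% or more at the single tested concentration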;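 also: wild-type TIM10 isogenic control strain grown at permissive 25 °C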
PfHsp90 set2 = inhibits growth of yeast expressing Plasmodium falciparum Hsp90; S. cerevisiae expressing PfHsp90, BacTiter-Glo ATP, 48 h; yeast lacking PDR1 and PDR3 efflux regulators; 310,000 compounds, 0.32% hits; inhibition, % at 9.4 µM; AID 504621;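 active = every replicate shows inhibition above about 80%, whatever the replicate mean, limit read from the data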;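 also: 0% = DMSO neutral controls and 100% = 20 µM radicicol positive controls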
NLRP3 yeast inh = inhibitors of NALP3 inflammasome in yeast. AID 2825. inhibition, % at 10 µM. Yeast reconstituted NLRP3/ASC/caspase-1, beta-gal luminescence, 24 h. 330,000 compounds, 0.39% hits;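 active = inhibition of 50% or more; inactive = inhibition below 50%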;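 also: plate controls were induced DMSO wells for no effect and uninduced yeast grown without galactose for full effect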
tim10-1 conf = tim10-1 yeast growth inhibition, confirmed; shares compounds with tim10-1 inh; S. cerevisiae tim10-1 ts strain growth, BacTiter-Glo, 24 h; inhibition, % at 20 µM; 7,400 compounds, 56% hits; AID 463213;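 active = inhibition of yeast growth at or above a set limit in either of two repeat tests at 20 µM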;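 also: tim10-1 mutant grown at permissive 25 °C to find synthetic lethal compounds; 0% = DMSO yeast wells and 100% = medium wells without yeast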
Active calls of the source: *. In the library only some 3.7% were active in any assay of this set; here they are far more common.

Screening CC(NC(=O)c1ccc(F)cc1)c1ccc2c(c1)CCCC2 (stereo not given) returned tim23-1 inh 12, tim10-1 inh -3, TIM10 inh 0, PfHsp90 set2 1 and NLRP3 yeast inh 37.
`COc1ccc(Nc2nnc(SCC3CCCO3)s2)cc1` (stereo not given) gave tim23-1 inh 29, tim10-1 inh 46*, TIM10 inh 11, PfHsp90 set2 -37, NLRP3 yeast inh -46 and tim10-1 conf 14.
Screening O=C(/C=C/c1ccccc1)Nc1cccc(C(=O)N2CCCCC2)c1 returned PfHsp90 set2 -34.
Screening COC(=O)N/N=C/c1cc(Br)ccc1O returned tim23-1 inh 2, tim10-1 inh 23, TIM10 inh 8, PfHsp90 set2 -35 and NLRP3 yeast inh 30.
`Cc1cccc(CNC(=O)c2ccc(NC(=O)C3=CSCCO3)cc2)c1` gave tim23-1 inh 43, tim10-1 inh 50*, TIM10 inh 16, PfHsp90 set2 -10, NLRP3 yeast inh 24 and tim10-1 conf 21.
For CC1(C)Cc2c(ccc3ccccc23)/C(=C/C(=O)N2CCCCC2)N1 the results were tim23-1 inh 47, tim10-1 inh 45*, TIM10 inh 30, PfHsp90 set2 3, NLRP3 yeast inh 30 and tim10-1 conf 32*.
Cc1ccc(OCCNc2ccc(C(F)(F)F)cc2[N+](=O)[O-])cc1 was read as tim23-1 inh 7, tim10-1 inh 3, TIM10 inh 1, PfHsp90 set2 -38 and NLRP3 yeast inh 8.
For CSCCC(NC(=O)c1ccccc1Cl)C(=O)NCC1COc2ccccc2O1 (stereo not given) the results were tim23-1 inh 22, tim10-1 inh 16, TIM10 inh 20 and NLRP3 yeast inh 16.
`COC(=O)C[C@H]1C=C[C@@H](C(C(=O)OC)C(=O)OC)CN1C(C)=O` gave PfHsp90 set2 -13.
CCOC(=O)c1oc2ccc(Br)cc2c1COC(=O)C1=COCCO1 was read as tim23-1 inh 15, tim10-1 inh 7, TIM10 inh -21, PfHsp90 set2 -5 and NLRP3 yeast inh 23.
CCCc1cc(C(=O)Nc2cccc([N+](=O)[O-])c2)cs1 was read as tim23-1 inh 41, tim10-1 inh 41*, TIM10 inh 25, PfHsp90 set2 2, NLRP3 yeast inh 6 and tim10-1 conf 31*.
NNC(=O)c1cccc(COc2ccccc2Br)c1 was read as tim23-1 inh 43, tim10-1 inh 41*, TIM10 inh 39, PfHsp90 set2 5, NLRP3 yeast inh 13 and tim10-1 conf 16.
Cc1ccc(NC(=O)COc2ccc(Cl)cc2Cl)cc1S(=O)(=O)N1CCOCC1 was read as tim23-1 inh 36, tim10-1 inh 49*, TIM10 inh 33, PfHsp90 set2 -1, NLRP3 yeast inh 25 and tim10-1 conf 20.
`CCCCN(C)S(=O)(=O)c1cc(Br)cc2c1N(C(=O)C1CC1)CC2` gave tim23-1 inh 41, tim10-1 inh 42*, TIM10 inh 32, PfHsp90 set2 -19, NLRP3 yeast inh -4 and tim10-1 conf 32*.
For O=C(N/N=C/c1cccc(Oc2ccccc2)c1)c1cc[n+]([O-])cc1 the results were tim23-1 inh 16, tim10-1 inh 2, TIM10 inh 3, PfHsp90 set2 16 and NLRP3 yeast inh 5.
For CC1=NOC(=O)/C1=C\c1ccc(-c2ccc(Cl)c(C(=O)O)c2)o1 the results were tim23-1 inh 16, tim10-1 inh 7, TIM10 inh -10, PfHsp90 set2 -7 and NLRP3 yeast inh 5.
For CCOC(=O)c1c(NC(=O)COC(=O)CCOc2cc(C)ccc2C)sc(C(=O)N(C)C)c1C the results were PfHsp90 set2 10.
COc1ccc(N(CC(=O)N2CCN(C)CC2)S(=O)(=O)c2ccccc2)cc1 was read as tim23-1 inh -2, tim10-1 inh 10, TIM10 inh 15, PfHsp90 set2 -6 and NLRP3 yeast inh -6.
Screening CCCCCc1ccc(OCCCC[n+]2ccccc2)c(CCCCC)c1 returned tim23-1 inh -24, tim10-1 inh 43*, TIM10 inh -295, PfHsp90 set2 38, NLRP3 yeast inh 15 and tim10-1 conf 32*.

Bioassay records from PubChem BioAssay.
